# Measurements: publication PMC4336329 (PLoS ONE, 2015)
# Among all 310,000 compounds or so, about 14,000 (4.5%) showed an effect of 50% or more. Effects have a minus sign here. The entries come from a sample that favours strong results as a whole.
# Molecular target: human ether-à-go-go-related gene (hERG) potassium channel (human, UniProt Q12809)
# Assay: primary screen, population patch clamp on CHO cells stably expressing hERG; higher = less effect of the substance
# 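Further: peak tail current of the secondary pulse compared with the same well before compound.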
# Chain of human ether-à-go-go-related gene (hERG) potassium channel (Q12809 whole entry, looked up): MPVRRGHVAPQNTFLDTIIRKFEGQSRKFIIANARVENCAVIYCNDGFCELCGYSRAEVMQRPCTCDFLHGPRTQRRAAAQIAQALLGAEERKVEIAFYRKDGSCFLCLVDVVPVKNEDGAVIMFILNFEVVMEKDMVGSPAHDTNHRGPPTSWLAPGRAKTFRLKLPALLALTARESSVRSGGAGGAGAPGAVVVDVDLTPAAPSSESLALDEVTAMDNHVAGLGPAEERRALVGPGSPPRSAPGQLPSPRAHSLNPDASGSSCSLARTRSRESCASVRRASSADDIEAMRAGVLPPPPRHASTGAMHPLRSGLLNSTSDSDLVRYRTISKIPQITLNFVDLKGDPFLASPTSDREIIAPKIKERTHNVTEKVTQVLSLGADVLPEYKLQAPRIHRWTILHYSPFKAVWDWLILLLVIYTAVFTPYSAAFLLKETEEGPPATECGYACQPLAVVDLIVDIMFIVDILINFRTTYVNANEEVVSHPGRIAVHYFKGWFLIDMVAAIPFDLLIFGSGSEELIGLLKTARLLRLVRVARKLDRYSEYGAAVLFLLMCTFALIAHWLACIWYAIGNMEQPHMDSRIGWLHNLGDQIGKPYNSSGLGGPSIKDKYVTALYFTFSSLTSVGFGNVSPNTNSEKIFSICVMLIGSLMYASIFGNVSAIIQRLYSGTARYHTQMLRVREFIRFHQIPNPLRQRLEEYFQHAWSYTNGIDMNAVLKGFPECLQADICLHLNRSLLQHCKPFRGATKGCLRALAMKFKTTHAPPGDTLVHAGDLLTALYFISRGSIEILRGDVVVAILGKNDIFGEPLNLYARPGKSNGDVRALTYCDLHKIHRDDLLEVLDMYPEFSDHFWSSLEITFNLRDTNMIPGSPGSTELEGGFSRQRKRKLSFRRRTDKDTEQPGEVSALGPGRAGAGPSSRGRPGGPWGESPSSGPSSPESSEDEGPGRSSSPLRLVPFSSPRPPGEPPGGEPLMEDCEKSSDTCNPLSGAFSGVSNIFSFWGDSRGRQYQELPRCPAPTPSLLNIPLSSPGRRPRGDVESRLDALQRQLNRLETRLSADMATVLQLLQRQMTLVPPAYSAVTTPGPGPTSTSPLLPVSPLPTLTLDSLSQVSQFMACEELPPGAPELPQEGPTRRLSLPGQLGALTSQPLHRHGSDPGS
row,SMILES,"hERG current change (%, negative = inhibition) at 10uM"
1,COc1cc(OC)cc(-c2c(-c3cccs3)c3cc(-c4ccn[nH]4)ccc3n2C)c1,7.72%
2,COc1ccccc1NS(=O)(=O)c1cccc(C(=O)N/N=C/c2ccc(N3CCOCC3)cc2)c1,-8.32%
3,CCc1cc(OCCCCNCc2ccccc2)ccc1Cl.O=C(O)C(=O)O,-25.6%
4,O=C(NCc1ccc(Cl)cc1)NCC(F)(F)F,7%
5,Cc1ccc(C2(C)NC(=O)N(CC(=O)Nc3cc(C)on3)C2=O)cc1 (stereo not shown),-10.7%
6,COc1cc(OC)cc(C(=O)NCC(=O)OCC(=O)C(C)(C)C)c1,16.6%
7,COc1ccc(-n2nc(C(=O)NCC(=O)NCCCN3CCOCC3)c3ccccc3c2=O)cc1Cl,-12.6%
8,CCC(C)(C)n1nnnc1C(c1ccccc1OC)N1CCN(C(=O)c2ccco2)CC1 (stereo not shown),-32.6%
9,COc1ccc(C(=O)Nc2nc(N)n(-c3ccccc3)n2)cc1,-11.4%
10,CCCCCn1c(N)c(C(=O)NCCN2CCOCC2)c2nc3ccccc3nc21,-17.1%
11,CN(C)C(=O)c1cc(C(=O)c2ccc(F)cc2F)c[nH]1,14.6%
12,COC1CCCN(C(=O)c2ccc(OC3CCN(S(=O)(=O)N(C)C)CC3)cc2)C1 (stereo not shown),8.14%
13,CCOC(=O)C(O)(CCC(O)(C(=O)OCC)C(=O)OCC)C(=O)OCC,5.85%
14,C=CCC(CC=C)(C(=O)O)c1ccccc1,-8.46%
15,CCN(CC)S(=O)(=O)c1cc(C(=O)Nc2cccnc2)ccc1Cl,-67.9%
16,c1ccc(COCCN2CCN(CCOCc3ccccc3)CC2)cc1,-39.5%
17,CC(C)CNC(=S)NC(=O)c1csc([N+](=O)[O-])c1,9.85%
18,CCOC(=O)CC(NC(=O)c1cc2ccccc2oc1=O)c1cccc([N+](=O)[O-])c1 (stereo not shown),-58.5%
19,CC(=O)c1ccc2c(c1)OCCOCCOc1ccccc1OCCOCCO2,-74.4%
20,O=C1c2ccccc2-c2c1cccc2C(=O)N1CCN(C(=O)c2ccco2)CC1,-71.1%
21,Cc1ccc2c(CC(=O)N3CCOCC3)coc2c1,8.58%
22,Cc1ccccc1CN1C2=NCCN2c2ccccc21.Cl,-53.7%
23,O=C(NCc1ccccc1Cl)c1cccc(NC2=NC3CS(=O)(=O)CC3S2)c1 (stereo not shown),13.1%

row,SMILES,"hERG current change (%, negative = inhibition) at 10uM"
1,CC(C)CCNC(=O)c1cccc(S(=O)(=O)N2CCc3ccccc32)c1,2.44%
2,COC(=O)c1cc(S(=O)(=O)NCC2CCN(Cc3cc(C)ccc3C)CC2)c[nH]1,-11%
3,Cc1c(NC(=O)C(C)N2CC(C)OC(C)C2)c(=O)n(-c2ccccc2)n1C (stereo not shown),9.21%
4,CCCOc1cccc(NC(=O)c2c(-c3ccccc3)noc2C)c1,-8.81%
5,CCOC(=O)c1cc(C)sc1NC(=O)CSc1nccn1C,-19.9%
6,CCN(CC(=O)NCc1cccs1)C(=O)c1ccc(S(=O)(=O)N(CC)c2ccccc2)cc1,-61.4%
7,CC(C)C[C@H]1CN=C(Nc2ccccc2)N1CCC1CCCCC1,-61.5%
8,CC(C)Cn1nc(C(=O)NCc2ccccc2CN2CCCC2)c2ccccc2c1=O,-38.3%
9,O=C(CCNC(=O)c1ccc([N+](=O)[O-])cc1)Nc1ccc(Cl)c(S(=O)(=O)N2CCOCC2)c1,-66.2%
10,O=C(C1CC1)N1CCN(C(c2ccccc2)c2ccccc2)CC1,6.33%
11,CCCCCCOc1ccc(/C(C)=N/NC2=NCCN2)cc1[N+](=O)[O-],-81.3%
12,O=C1Nc2ccc(C(F)(F)F)cc2N2CCCC12 (stereo not shown),-1.52%
13,COC(=O)c1ccccc1NC(=O)COC(=O)CO/N=C(\C)c1ccc2c(c1)OCO2,21%
14,CC(C)n1c(CN2CCN(Cc3ccccc3)CC2)nc2ccccc21,-14.4%
15,Cc1nc(NS(=O)(=O)c2ccc(Cl)s2)c2c3c(sc2n1)CCCC3,-28.7%
16,Cc1ccc(C(=O)Nc2ccccn2)cc1S(=O)(=O)N1CCOCC1,-5.72%
17,CCOC(=O)c1c(NC(=O)CSc2nncn2C)sc(C)c1C,-4.02%
18,Fc1ccc(-c2cc(-c3nnc4n3CCCCC4)c3ccccc3n2)cc1,-63.5%
19,COC(=O)C1CCN(c2ccc([N+](=O)[O-])cc2)CC1,-21.7%
20,COc1ccc(/C(O)=C2/C(=O)C(=O)N(c3ccccn3)C2c2ccc(F)cc2)cc1 (stereo not shown),35.2%
21,O=C(CCC(F)(F)F)N1CCCC(CO)(CCc2ccccc2)C1 (stereo not shown),-13.5%
22,COc1cccc(CNCCNC(=O)c2nonc2N)c1.Cl,9.27%
23,COc1ccc(NC(=S)N2CCCC(c3nc4ccc(C)cc4[nH]3)C2)cc1 (stereo not shown),-10.5%
